# BAZ2B block – blocks human BAZ2B; AlphaScreen BAZ2B-H3K14Ac peptide displacement; Potency, µM (series often up to 114 µM), inactives show at the highest dose activity change, negative = inhibition, usual class: inhibitors; 4.4% of 360,000 active; AID 504333; further: on the % scale 0 is the no-effect control and ±100 the full control effect; nearly all actives have a fitted effect of over 60% in size
#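 Protein-peptide AlphaScreen: BAZ2B 50 nM, b-H3K14Ac 50 nM, 1x PBS pH 7.4 + 0.01% Tween-20. Preincubation 30 min RT; cpd 30 min RT (top 110 uM); beads 20 min RT, light-protected.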
# JMJD2A Tudor – inhibitors of human JMJD2A Tudor domain; 4.4% of 390,000 active; Potency, µM (titrated, usually from 114 µM), inactives show at the highest dose activity change, negative = inhibition, most hits filed as inhibitors; AlphaScreen JMJD2A-Tudor / H3K4me3 peptide binding; O75164; further: on the % scale 0 is the no-effect control and ±100 the full control effect; nearly all actives have a fitted effect of over 50% in size
# G9a block – G9a (human) methyltransferase inhibition; G9a H3K9 monomethylation, AlphaScreen, 2 h; Potency, µM (doses to about 102 µM), inactives show at the top dose activity, negative = inhibition, hits mostly inhibitors; 8.8% of 350,000 active; AID 504332; further: on the % scale 0 is the no-effect control and ±100 the full control effect; nearly all actives have a fitted effect of over 75% in size
#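 G9a (20 nM) was preincubated 15 min with compound, then reacted 2 h at room temperature with 500 nM biotin-H3K9 peptide and 20 µM SAM. Monomethyl-H3K9 detected by AlphaScreen using anti-H3K9me1 antibody.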
# L3MBTL1 inh – inhibitors of human L3MBTL1; AlphaScreen L3MBTL1–H3K9me1 peptide binding; Potency, µM (top dose mostly 57.1 µM), for the others: top-dose activity, negative = inhibition, actives largely listed as inhibitors; Q9Y468; 0.66% of 230,000 active; AID 485360; further: on the % scale 0 is the no-effect control and ±100 the full control effect; nearly all actives have a fitted effect of over 60% in size
# Target sequence (Q9Y468 whole entry, looked up): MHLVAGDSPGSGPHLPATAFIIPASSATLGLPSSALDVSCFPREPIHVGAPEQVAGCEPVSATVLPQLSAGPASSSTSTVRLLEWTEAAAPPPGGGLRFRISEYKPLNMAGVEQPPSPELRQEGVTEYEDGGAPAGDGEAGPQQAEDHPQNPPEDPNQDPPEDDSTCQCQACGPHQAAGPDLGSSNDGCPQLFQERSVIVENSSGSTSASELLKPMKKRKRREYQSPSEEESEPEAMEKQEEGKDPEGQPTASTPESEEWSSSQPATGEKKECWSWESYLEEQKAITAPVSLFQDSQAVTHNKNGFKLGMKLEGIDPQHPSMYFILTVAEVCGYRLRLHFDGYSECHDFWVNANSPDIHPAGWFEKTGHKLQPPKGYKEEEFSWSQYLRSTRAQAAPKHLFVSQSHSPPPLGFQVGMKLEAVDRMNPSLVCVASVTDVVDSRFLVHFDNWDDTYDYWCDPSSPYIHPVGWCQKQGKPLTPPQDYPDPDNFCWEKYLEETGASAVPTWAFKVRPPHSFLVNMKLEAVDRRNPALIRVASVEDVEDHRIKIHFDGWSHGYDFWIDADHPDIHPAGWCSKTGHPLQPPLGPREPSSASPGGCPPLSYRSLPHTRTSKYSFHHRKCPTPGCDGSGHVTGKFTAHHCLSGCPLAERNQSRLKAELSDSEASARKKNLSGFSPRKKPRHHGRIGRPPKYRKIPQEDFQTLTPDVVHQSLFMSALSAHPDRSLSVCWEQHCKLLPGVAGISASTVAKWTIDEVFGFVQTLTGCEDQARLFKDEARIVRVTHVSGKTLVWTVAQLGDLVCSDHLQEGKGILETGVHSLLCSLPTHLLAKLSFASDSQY
#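 First, the protein-peptide complex forms for 30 min at room temperature (L3MBTL1 50 nM, biotinylated H3K9me1 peptide 75 nM). Next, compounds are pin-transferred and incubated 30 min. Finally, AlphaScreen beads are added and read after 30 min.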
# HP1b chromo inh – blocks HP1-beta chromodomain binding to methylated histone tails; AlphaScreen HP1-beta / biotin-H3K9me3 peptide binding; 0.56% of 390,000 active; Potency, µM (series often up to 114 µM), for the others: at the highest dose activity change, negative = inhibition, hits mostly inhibitors; further: nearly all actives have a fitted effect of over 70% in size
#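 Compound inhibition of the preformed complex between 50 nM HP1-beta and 50 nM biotinylated H3K9me3 peptide was read by AlphaScreen. Buffer was PBS pH 7.4 with 0.01% Tween-20. Incubations ran 30 min at room temperature, with 10 ug/mL donor/acceptor beads.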
# Sfp inh – Sfp phosphopantetheinyl transferase inhibition | Biochemical Sfp PPTase activity, qHTS | Potency, µM, for inactives: largest response in the series, negative = inhibition, hits mostly inhibitors | 3.5% of 310,000 active;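 further: the enzyme is Sfp with the accession as filed and its product quenches rhodamine fluorescence; 0% = enzyme reaction without inhibitor and -100% = no enzyme wells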
#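 Sfp 15 nM + cpd, 15 min RT; start w/ rhodamine-CoA 5 uM, BHQ-2-YbbR 12.5 uM (final); 50 mM Hepes pH 7.6, 10 mM MgCl2, 0.01% NP-40, 0.01% BSA; read 525/598 nm at 0 and 30 min.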
# * = called active by the depositor; u = inconclusive; x = no result shown; [ ] = dose if it differs, or a comment. Rows were chosen to be rich in hits. Some 12% of all compounds tested hit in one or more screens of this group. The call rests on the fitted dose curve; in most records, active means well fitted curve in the direction sought with a large enough effect; inconclusive means small, poorly fitted or top-dose-only effect, or another doubt; inactive means no such curve, though single readings can be large; an effect the other way counts as inactive or inconclusive. Potency means the concentration at half of the fitted maximal effect.
SMILES,BAZ2B block,JMJD2A Tudor,G9a block,L3MBTL1 inh,HP1b chromo inh,Sfp inh
COc1ccc(NC(=O)CSc2nccn2Cc2ccccc2)c(OC)c1,u,-26.5%,44.7µM*,x,-3.8%,5.3%
CCOC(=O)N1CCN(C(=O)CN(c2ccccc2F)S(=O)(=O)c2ccc(C)cc2)CC1,2.5%,-21.6%,-30.0%[59 µM],x,13.2%,x
CC1Cc2cc(S(=O)(=O)N3CCN(c4ccccc4F)CC3)ccc2N1C(=O)C1CCC1 (stereo not given),-2.6%,-21.1%,-10.2%[59 µM],x,4.9%,x
CCc1ccc(CN2CCN(S(=O)(=O)Cc3ccccc3)CC2)cc1,17.8µM*,0.794µM*,u,x,-51.4%,-15.4%
CCC(=O)C1CCCN(C(=O)c2ccc(OC)c(OC3CCN(C(C)=O)CC3)c2)C1 (stereo not given),-4.8%,-14.5%,22.3%,x,25.4%,13.1%
CC(C)(C)c1cc(CCC(=O)N2CCCC2)cc(C(C)(C)C)c1O,-15.6%,-3.4%,48.8%,x,15.6%,12.2%
CCOc1ccc(/C(O)=C2/C(=O)C(=O)N(c3ccccn3)C2c2ccc(C)cc2)c(C)c1 (stereo not given),0.8%,35.5µM*,50.1µM*,x,u,0.6%
COc1ccc(S(=O)(=O)Nc2c(C(=O)O)[nH]c3ccccc23)cc1,-17.8%,-26.7%,44.7µM*,x,71.9%,21.5%
Cc1cccc(-c2nc(CN3CCN(C(=O)C4CCCO4)CC3)cs2)c1 (stereo not given),-36.5%,-17.9%,70.8µM*,x,3.6%,9.9%
CCc1ccccc1NC(=O)c1ccc(Cn2nc(N3CCN(c4ccccc4)CC3)ccc2=O)o1,-35.3%,u,u,x,5.1%,x
Cc1ccc2cc3cc(C(=O)NCCCN4CCc5ccccc5C4)oc3nc2c1,-9.2%,-2.3%[11.4 µM],u,1.3%,4.7%,-21.0%
Cc1ccc(C2=NNC(c3cccc(F)c3)S2)cc1 (stereo not given),-28.2%,-12.3%,u,x,39.1%,10.2%
Nc1ccc(C(=O)Nc2ccc3cc(S(=O)(=O)O)ccc3c2)cc1,x,-2.8%,x,x,21.4%,x
CCC(C)c1ccccc1N1CC(C(=O)Nc2ccc(S(=O)(=O)N3CCOCC3)cc2)CC1=O (stereo not given),10.8%,-20.0%,50.1µM*,-3.5%,7.6%,x
CCOC(=O)c1c(CSc2ccccc2)n(C)c2ccc(O)c(CN3CCN(C)CC3)c12,u,44.7µM*,x,u,-15.9%,-10.2%
CCOC(=O)c1ccc2c(c1)sc1nc(-c3ccc(OCC)cc3)cn12,1.8%,-7.3%,13.1%[59 µM],x,43.9%,x
CNc1nc(-c2ccoc2)nc2ccccc12,x,x,2.7%[0.501 µM],x,x,8.7%
O=C(Nc1ccc(C(=O)Nc2ccc(C(=O)Nc3ccc(S(=O)(=O)O)c4cc(S(=O)(=O)O)cc(S(=O)(=O)O)c34)cc2)cc1)Nc1ccc(C(=O)Nc2ccc(C(=O)Nc3ccc(S(=O)(=O)O)c4cc(S(=O)(=O)O)cc(S(=O)(=O)O)c34)cc2)cc1,x,x,1.26µM*,x,x,u
CCOc1ccc(NC(=O)c2sc3nc4c(cc3c2N)CCCCCC4)cc1,-1.6%,0.7%,4.4%[59 µM],x,30.8%,x
CCc1cccc(NC(=O)CCSCCC(=O)Nc2cccc(CC)c2)c1,-21.7%,-5.7%,50.1µM*,x,33.0%,20.9%
Cc1nnc(SCC(=O)Nc2cccc(S(=O)(=O)N3CCCCC3)c2)s1,-3.2%,-11.5%,10.4%[2.33 µM],-1.0%,12.7%,x
Brc1ccc(CN2CCCCCC2)cc1,x,28.2µM*,x,x,u,x
COc1ccc(NC(=O)C2CC(c3cc(OC)c(OC)c(OC)c3)=NO2)cc1OC (stereo not given),-29.7%,-28.2%,u,x,-3.6%,-2.9%
Cc1ccc(OCC(=O)N/N=C\c2ccc(-c3cccc(C(=O)O)c3)o2)c(C)c1,u,-35.7%,35.5µM*,5.62µM*,-2.3%,u
CCCCCCCCCCCCCCCCn1cc[n+](CC(C)=O)c1,-8.7%,-1.0%,-8.3%[59 µM],x,27.7%,35.5µM*
SMILES,BAZ2B block,JMJD2A Tudor,G9a block,L3MBTL1 inh,HP1b chromo inh,Sfp inh
COCCn1nnnc1C(c1ccccc1)N1CCN(c2ccccc2)CC1 (stereo not given),50.1µM*,u,u,1.1%,13.2%,21.2%
C=CCN(CC=C)Cc1c(O)ccc2c1oc(=O)c1ccccc12,x,8.91µM*,x,x,u,x
O=C(CSc1cn(CC(=O)N2CCCC2)c2ccccc12)Nc1ccc(Cl)cc1,-11.9%,2.6%,-24.0%[59 µM],x,30.6%,x
CC(C)Cn1c(N)c(C(=O)COC(=O)c2cc(-c3ccccc3)nc3ccccc23)c(=O)n(C)c1=O,-9.0%,-7.0%,u,-4.1%,30.9%,7.8%
Cc1ccc2c(NC(=O)c3ccco3)cccc2n1,-11.8%,-22.8%,50.1µM*,x,38.5%,5.1%
CCc1ccc(N2Cc3ccccc3C2)cc1,u,-31.9%,10µM*,x,26.9%,u
CC(=O)NC(=S)Nc1ccc(NC(=S)NC(=O)c2cccs2)cc1,-5.6%,-28.8%,x,x,35.5%,7.2%
Cc1[nH]nc2c1/C(=N\O)CCC2,-25.2%,-10.9%,-2.3%,11.0%,6.3%,12.1%
O=C(Nc1nc(=S)ss1)c1ccc(Cl)cc1Cl,-27.5%,-3.9%[57.1 µM],u,-1.0%,u,12.6µM*
Cc1ccc(NC(=O)CN2C(=O)c3cccnc3Oc3ccc(Cl)cc32)cc1,0.4%,-9.6%,-29.8%[59 µM],x,27.8%,x
CN(C)CCCN(C(=O)c1ccc(S(=O)(=O)N(C)Cc2ccccc2)cc1)c1nc2cc3c(cc2s1)OCO3,u,50.1µM*,50.1µM*,x,-15.3%,u
Oc1nc(-c2ccc(Cl)cc2)n2ccncc12,79.4µM*,u,14.1µM*,0.2%,37.5%,7.9%

# Screening data from PubChem BioAssay.
